Measurements taken from ChEMBL document CHEMBL3988442, “University of Dundee, Small-Polar-MMV Screening Library” (2021).
For some of these results: Measured potencies and affinities stand elsewhere.

Experiments:
Design in all cases: scale not given: direction of the effect not stated beside the values
[1] = target: Protein translocase subunit SecA (Escherichia coli (strain K12)) (UniProt P10408); assay: Assay to Identify E. coli SecA ATPase Inhibitors; type: functional; conditions: 30 µM
[2] = target: T1, Ubiquitin-activating enzyme e1, putative (Leishmania donovani (strain BPK282A1)) (UniProt E9BSI1); assay: Leishmania donovani Ubiquitin Activating Enzyme (LdE1); type: functional; conditions: 30 µM
T1 sequence (whole entry): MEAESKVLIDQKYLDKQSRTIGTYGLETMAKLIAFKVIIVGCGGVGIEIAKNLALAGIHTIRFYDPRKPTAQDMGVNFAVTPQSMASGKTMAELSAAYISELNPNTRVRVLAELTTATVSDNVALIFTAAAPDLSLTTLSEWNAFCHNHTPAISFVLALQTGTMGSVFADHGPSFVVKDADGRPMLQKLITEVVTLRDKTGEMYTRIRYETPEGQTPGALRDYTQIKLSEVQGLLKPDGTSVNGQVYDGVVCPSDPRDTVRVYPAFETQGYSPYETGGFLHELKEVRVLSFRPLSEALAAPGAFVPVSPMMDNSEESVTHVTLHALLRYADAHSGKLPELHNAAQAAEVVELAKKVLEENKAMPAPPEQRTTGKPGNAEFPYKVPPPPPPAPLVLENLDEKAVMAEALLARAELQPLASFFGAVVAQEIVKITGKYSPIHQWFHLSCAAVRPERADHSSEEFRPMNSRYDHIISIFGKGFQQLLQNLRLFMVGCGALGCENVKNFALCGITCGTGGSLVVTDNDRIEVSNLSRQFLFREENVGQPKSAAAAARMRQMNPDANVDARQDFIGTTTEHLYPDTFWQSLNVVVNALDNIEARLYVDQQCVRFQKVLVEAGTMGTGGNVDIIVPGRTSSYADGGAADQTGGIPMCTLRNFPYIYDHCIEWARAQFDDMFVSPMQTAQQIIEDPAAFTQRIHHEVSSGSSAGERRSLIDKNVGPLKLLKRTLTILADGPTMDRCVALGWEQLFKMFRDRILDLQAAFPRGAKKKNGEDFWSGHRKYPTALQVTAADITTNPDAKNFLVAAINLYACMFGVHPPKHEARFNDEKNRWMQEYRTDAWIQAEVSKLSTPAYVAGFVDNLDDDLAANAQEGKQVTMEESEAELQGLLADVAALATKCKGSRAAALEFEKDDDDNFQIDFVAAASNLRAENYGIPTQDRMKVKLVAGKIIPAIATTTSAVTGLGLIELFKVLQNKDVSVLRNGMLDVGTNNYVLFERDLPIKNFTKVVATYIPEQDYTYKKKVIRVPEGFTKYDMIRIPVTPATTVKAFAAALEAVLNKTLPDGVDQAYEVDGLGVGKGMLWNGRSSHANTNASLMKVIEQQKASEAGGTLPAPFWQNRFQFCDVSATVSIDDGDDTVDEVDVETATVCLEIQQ

[3] = target: AMP-activated protein kinase, AMPK (Homo sapiens) (UniProt P54646+O43741+P54619+Q9UGJ0+Q9Y478+Q13131+Q9UGI9); assay: AMP-dependent Kinase enzyme assay. An in vitro enzyme assay that detects ADP turnover that is directly proportional to AMPK activity. This uses naive AMPK that is activated during the assay with MK-8722; type: functional; conditions: 30 µM
[4] = target: Sialic acid-binding Ig-like lectin 9 (Homo sapiens) (UniProt Q9Y336); assay: Hs-Siglec9 ALPHAscreen SOP 20170721; conditions: 10 µM
Sialic acid-binding Ig-like lectin 9 (Homo sapiens), sequence (Q9Y336 whole entry): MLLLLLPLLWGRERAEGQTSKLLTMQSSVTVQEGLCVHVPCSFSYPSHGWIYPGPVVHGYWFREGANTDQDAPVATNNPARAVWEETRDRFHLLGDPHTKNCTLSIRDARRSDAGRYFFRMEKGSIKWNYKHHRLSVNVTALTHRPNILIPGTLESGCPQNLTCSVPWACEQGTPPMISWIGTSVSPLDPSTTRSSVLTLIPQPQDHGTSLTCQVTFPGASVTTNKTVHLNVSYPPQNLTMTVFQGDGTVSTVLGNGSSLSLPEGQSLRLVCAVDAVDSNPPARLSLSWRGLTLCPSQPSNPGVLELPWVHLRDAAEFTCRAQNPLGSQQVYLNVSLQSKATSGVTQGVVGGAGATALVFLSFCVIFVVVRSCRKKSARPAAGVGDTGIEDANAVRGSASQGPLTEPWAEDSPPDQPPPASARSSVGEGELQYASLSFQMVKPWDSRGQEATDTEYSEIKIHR

Trypanosoma cruzi = assay: Trypanosoma cruzi phosphomannomutase and mannose-1-phosphate guanylyltransferase assay; type: functional; conditions: 10 µM
[5] = target: T2, Arginase-2, mitochondrial (Homo sapiens) (UniProt P78540); assay: in vitro enzyme assay to detect the production of urea directly proportional to the activity of Arginase II; type: functional; conditions: 33.3 µM; further: in the data most compounds retested in dose-response had high values
T2 sequence (whole entry): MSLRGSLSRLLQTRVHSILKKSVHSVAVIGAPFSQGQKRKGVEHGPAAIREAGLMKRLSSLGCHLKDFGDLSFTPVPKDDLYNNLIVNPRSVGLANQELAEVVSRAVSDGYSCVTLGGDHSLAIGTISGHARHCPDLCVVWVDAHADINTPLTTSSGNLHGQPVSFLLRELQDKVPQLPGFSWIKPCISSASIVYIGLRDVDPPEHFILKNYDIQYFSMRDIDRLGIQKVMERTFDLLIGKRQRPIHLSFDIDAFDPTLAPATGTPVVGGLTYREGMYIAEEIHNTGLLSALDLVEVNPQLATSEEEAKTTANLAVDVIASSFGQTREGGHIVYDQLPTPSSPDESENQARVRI

[6] = target: T3, Proteasome subunit beta (Trypanosoma cruzi) (UniProt O96673); assay: Trypanosoma cruzi proteasome chymotrypsin-like activity (TcProtChymo) assay.; further: in the data most compounds retested in dose-response had high values; type: functional; conditions: 9.37 µM
T3 sequence (whole entry): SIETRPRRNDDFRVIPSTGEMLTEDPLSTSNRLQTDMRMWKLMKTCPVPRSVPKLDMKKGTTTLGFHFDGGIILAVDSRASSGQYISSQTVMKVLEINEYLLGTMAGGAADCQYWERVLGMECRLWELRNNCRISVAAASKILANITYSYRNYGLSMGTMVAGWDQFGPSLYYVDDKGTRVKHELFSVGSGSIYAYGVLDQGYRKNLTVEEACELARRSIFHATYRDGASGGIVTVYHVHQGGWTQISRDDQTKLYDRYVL

Homo sapiens = species: Homo sapiens; assay: To identify inhibition of the IFN signalling (Jak-Stat) pathway via expression of an eGFP reporter gene under the control of an IFN-stimulated response element (ISRE) containing MxA promoter.; type: functional; conditions: 30 µM
[7] = target: T4, Tyrosyl-tRNA synthetase, putative (Trypanosoma cruzi (strain CL Brener)) (UniProt Q4DSP6); assay: Trypanosoma cruzi tyrosyl tRNA synthetase (TcYRS) _High Tyrosine SOP; type: functional; conditions: 30 µM; further: in the data most compounds retested in dose-response had high values
T4 sequence (whole entry): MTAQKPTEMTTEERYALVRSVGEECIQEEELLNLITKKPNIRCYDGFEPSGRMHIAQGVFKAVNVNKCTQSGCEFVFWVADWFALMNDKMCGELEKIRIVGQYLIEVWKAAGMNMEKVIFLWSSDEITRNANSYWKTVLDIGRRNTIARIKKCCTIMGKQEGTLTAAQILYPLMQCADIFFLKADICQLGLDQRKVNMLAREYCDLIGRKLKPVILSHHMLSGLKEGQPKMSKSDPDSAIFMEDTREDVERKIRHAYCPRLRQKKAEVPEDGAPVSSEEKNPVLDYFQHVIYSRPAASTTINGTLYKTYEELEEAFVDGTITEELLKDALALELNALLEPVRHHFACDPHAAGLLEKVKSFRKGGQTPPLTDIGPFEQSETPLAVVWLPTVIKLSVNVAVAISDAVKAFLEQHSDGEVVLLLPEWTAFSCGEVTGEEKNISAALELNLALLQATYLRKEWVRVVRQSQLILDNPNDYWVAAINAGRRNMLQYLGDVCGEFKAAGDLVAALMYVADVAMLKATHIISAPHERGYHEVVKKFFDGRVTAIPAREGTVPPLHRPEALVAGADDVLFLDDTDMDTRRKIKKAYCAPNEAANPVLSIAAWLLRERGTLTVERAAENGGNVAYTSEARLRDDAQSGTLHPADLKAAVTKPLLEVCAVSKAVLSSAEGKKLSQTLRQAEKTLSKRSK

[8] = target: T4, Tyrosyl-tRNA synthetase, putative (Trypanosoma cruzi (strain CL Brener)); assay: Trypanosoma cruzi tyrosyl tRNA synthetase (TcYRS) SOP; type: functional; conditions: 30 µM
[9] = target: Chromo domain-containing protein 1 (Saccharomyces cerevisiae (strain ATCC 204508 / S288c) (Baker's yeast)) (UniProt P32657); assay: ScCHD-1 Enzyme Inhibition Assay; type: functional; conditions: 30 µM; further: in the data most compounds retested in dose-response had high values
Chromo domain-containing protein 1 (Saccharomyces cerevisiae (strain ATCC 204508 / S288c) (Baker's yeast)), sequence (P32657 whole entry, the tested form may be a part): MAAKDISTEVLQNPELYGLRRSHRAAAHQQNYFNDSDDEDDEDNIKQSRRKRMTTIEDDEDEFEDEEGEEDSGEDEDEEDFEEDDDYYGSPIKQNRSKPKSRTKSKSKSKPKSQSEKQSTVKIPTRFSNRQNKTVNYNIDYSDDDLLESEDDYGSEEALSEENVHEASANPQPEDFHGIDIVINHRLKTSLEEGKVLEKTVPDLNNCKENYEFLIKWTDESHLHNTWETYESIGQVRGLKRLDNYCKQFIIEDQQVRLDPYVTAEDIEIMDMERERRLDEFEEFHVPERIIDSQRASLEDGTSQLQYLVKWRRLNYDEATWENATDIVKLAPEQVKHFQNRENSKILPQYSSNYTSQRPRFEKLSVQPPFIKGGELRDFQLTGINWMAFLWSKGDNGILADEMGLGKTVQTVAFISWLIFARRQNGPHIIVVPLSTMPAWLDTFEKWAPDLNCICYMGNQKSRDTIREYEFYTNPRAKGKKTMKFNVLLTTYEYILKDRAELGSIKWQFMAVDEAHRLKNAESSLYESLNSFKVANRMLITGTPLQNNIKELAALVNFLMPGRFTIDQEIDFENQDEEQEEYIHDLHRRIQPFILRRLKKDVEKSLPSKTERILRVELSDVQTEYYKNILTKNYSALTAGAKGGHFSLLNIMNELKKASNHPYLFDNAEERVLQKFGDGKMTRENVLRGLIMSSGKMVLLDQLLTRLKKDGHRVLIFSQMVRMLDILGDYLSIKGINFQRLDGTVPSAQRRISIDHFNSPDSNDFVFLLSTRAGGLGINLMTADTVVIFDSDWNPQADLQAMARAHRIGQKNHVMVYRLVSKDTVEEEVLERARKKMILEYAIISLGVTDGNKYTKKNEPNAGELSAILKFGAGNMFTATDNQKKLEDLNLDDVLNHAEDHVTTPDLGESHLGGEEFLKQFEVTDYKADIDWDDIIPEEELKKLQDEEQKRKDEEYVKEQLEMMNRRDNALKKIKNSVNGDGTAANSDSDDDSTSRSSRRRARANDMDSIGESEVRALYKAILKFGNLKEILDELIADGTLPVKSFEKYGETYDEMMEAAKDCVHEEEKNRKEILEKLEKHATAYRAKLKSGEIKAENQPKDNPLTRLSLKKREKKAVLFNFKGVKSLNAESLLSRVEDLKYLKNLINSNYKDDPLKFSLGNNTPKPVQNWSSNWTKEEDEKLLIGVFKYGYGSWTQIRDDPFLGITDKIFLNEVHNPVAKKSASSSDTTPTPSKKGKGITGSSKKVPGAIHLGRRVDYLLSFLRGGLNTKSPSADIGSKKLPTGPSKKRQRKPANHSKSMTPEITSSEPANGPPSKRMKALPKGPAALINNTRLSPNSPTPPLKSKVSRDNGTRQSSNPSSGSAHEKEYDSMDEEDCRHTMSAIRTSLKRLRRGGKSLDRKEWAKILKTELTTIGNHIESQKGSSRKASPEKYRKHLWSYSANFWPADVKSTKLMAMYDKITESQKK

Protein translocase subunit SecA (Escherichia coli (strain K12)), sequence (P10408 whole entry): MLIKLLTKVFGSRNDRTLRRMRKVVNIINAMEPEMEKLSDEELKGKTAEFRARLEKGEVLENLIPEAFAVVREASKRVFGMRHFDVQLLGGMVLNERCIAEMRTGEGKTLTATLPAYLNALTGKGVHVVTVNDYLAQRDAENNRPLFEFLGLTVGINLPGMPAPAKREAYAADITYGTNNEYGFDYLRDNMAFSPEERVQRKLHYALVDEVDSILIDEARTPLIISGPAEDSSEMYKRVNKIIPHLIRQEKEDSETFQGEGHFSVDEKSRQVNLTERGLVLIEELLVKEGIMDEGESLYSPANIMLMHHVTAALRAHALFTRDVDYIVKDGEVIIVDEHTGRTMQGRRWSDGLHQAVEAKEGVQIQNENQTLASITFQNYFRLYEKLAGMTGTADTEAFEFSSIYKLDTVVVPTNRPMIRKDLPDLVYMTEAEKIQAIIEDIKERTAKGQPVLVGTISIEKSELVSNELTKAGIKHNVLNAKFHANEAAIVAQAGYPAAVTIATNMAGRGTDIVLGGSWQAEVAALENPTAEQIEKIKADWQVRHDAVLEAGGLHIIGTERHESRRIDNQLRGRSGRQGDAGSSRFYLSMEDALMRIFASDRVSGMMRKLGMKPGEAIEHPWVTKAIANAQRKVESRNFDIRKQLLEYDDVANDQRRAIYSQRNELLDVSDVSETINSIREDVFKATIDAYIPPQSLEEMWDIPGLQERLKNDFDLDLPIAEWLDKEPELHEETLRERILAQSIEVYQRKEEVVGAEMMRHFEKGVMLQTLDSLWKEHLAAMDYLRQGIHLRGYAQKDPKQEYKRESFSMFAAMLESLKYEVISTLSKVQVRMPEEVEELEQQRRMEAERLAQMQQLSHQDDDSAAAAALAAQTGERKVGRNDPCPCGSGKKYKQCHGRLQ

SMILES	Percent Effect [1] [%]	Percent Effect [2] [%]	Percent Effect [3] [%]	Percent Effect [4] [%]	Percent Effect (Trypanosoma cruzi) [%]	Percent Effect [5] [%]	Percent Effect [6] [%]	Percent Effect (Homo sapiens) [%]	Percent Effect [7] [%]	Percent Effect [8] [%]	Percent Effect [9] [%]
CC(C)C(Sc1nnc(C2CC2)n1C1CC1)C(=O)NCc1cccnc1 (stereo not given)	1.83	-2.6	-2.77	5.12	5.24	-1.42	3.21	-24.2	5.83	12.2	-8.74
O=C(c1cc[nH]n1)N1CCC(Nc2cccnn2)CC1	-5.6	7.79	1.01	-11.8	8.52	-2.74	9.62	5.31	6.67	11.8	-18.4
O=C(Cc1cccc(F)c1)NCCNCc1ccc2c(c1)CCO2	-4.03	13	-6	17.2	3.93	-1.42	-1.52	-5.5	8.74	19.5	-5.42
Cc1nc(C2CCCN2Cc2nc(C)c(C)o2)no1 (stereo not given)	-2.9	16.2	-2.94	-1.49	-1.95	1.29	4.49	-3.4	13.9	25.6	-5.47
CC(C)C(C(=O)N1CCC(Nc2cccnn2)CC1)n1cncn1 (stereo not given)	-0.999	-2.7	-4.26	1.29	-6.51	1.2	5.59	9.97	0.493	-1.24	-1.75
COc1ccccc1C(=O)NC(CC(=O)O)c1cccs1 (stereo not given)	-3.27	13.9	0.385	5.67	-1.33	2.8	20.2	-5.53	5.21	12.7	-19.2
Cc1cccc(C)c1OCCNC(=O)NC(C)c1nncn1C (stereo not given)	-5.7	15.6	-1.02	-14.1	5	-2.32	25.8	18.1	8.57	23.5	-21.4
COc1ccc(CN(Cc2cccnc2)CC2CCCO2)c(OC)c1 (stereo not given)	-1.69	-2.67	11.4	2.14	6.69	-1.63	7.67	3.47	2.13	6.41	-2.64
COc1ccc(C2CCCN2S(=O)(=O)N(C)CC(C)C)cc1 (stereo not given)	-1.74	-6.94	6.36	-0.345	-2.62	-3.97	5.61	-1.6	-5.26	-10.3	-2.11
O=C(CO)N1CCC(c2cncc(-c3cccc(Cl)c3)n2)CC1	-2.26	-2.67	27.8	-7.86	8.27	138	15.9	6.85	11.7	16.7	-5.15
Cc1nn(C)c(Cl)c1C1CCCN1C(=O)c1cc[nH]n1 (stereo not given)	-1.54	2.7	-1.34	13.1	2.74	-2	8.83	-3.1	2.46	11.1	-9.56
CCc1nsc(NC2CCCn3nc(COC)nc32)n1 (stereo not given)	-4.32	13.3	-5.77	21.4	4.77	16.7	9.94	7.13	3.83	13.6	-6.59
CCn1cc(CN2CCCn3nc(CCC(=O)NCCO)cc3C2)cn1	-3.01	5.2	13.5	4.51	-5.41	0	19.8	-0.55	4.3	8.64	0.629
CC(NC(=O)CSCC#N)c1cccc(NC(=O)c2ccccc2)c1 (stereo not given)	-6.35	15.8	-4.8	13.9	4.76	1.08	8.38	12.6	5.42	23.5	-7.99
Cc1n[nH]c(C)c1C1CCCN1C(=O)CNC(=O)C(C)(C)C (stereo not given)	-0.905	8.22	0.299	14	2.74	20.9	11.5	-2.46	0	5	-4.49
O=C1NCCCCC1Sc1nnc(-c2cccnc2)n1C1CC1 (stereo not given)	-2.96	2.74	5.81	0.732	-2.55	0	9.23	-4.55	7.53	12.5	-6.68
Cc1nc(CCNC(=O)NC2CCN(c3ncccn3)CC2)cs1	-1.83	11	-4.69	4.09	1.19	-1.6	16	22.2	11.5	21	0.13
O=C(NCCCOCC1CC1)Nc1cccnc1N1CCOCC1	-3.08	2.7	-5.79	0.4	-5.27	-1.67	21.1	10.8	-21.8	3.66	14.9
Cc1[nH]ccc1C(=O)Nc1cccc(CN2CCC(O)CC2)c1	0.333	10.5	-2.05	-6.23	-5.36	-2.37	16.2	8.85	1.06	10.4	-3.89
O=C(c1cccn1Cc1cccs1)N1CCCC1Cn1cccn1 (stereo not given)	-1.97	-23.7	-2.11	10.5	8.68	-4.68	8.38	-4.07	0.493	6.17	3.37
